# rCAG RNA binder: r(CAG) repeat RNA binding. AID 651821. TO-PRO-1 dye displacement fluorescence. inhibition, % at 3 µM. 1.3% of 370,000 active;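 active = inhibition above the plate cutoff, the mean of all test compounds on that plate plus 3 SD, cut at about 35% in these data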;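 note: higher means more dye released from RNA so lower well fluorescence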
# ADAM17 inh: inhibitors of human ADAM17; P78536; recombinant ADAM17, EDANS/DABCYL FRET peptide cleavage; inhibition, % at 6.95 µM; 0.83% of 370,000 active; AID 720648;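 active = inhibition above the mean of compounds lying between control limits plus 3 SD, set per campaign, cut at about 8.5% in these data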
# ADAM10 inh: ADAM10 inhibition, QFRET primary screen; O14672; recombinant ADAM10, EDANS/DABCYL FRET peptide cleavage, 3 h; inhibition, % at 7 µM; 0.62% of 370,000 active; AID 720582;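 active = inhibition above a per-campaign cutoff equal to the mean of compounds falling between control-based bounds plus 3 SD, cut at about 20% in these data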
# Target sequence (O14672 214-748 limits assumed): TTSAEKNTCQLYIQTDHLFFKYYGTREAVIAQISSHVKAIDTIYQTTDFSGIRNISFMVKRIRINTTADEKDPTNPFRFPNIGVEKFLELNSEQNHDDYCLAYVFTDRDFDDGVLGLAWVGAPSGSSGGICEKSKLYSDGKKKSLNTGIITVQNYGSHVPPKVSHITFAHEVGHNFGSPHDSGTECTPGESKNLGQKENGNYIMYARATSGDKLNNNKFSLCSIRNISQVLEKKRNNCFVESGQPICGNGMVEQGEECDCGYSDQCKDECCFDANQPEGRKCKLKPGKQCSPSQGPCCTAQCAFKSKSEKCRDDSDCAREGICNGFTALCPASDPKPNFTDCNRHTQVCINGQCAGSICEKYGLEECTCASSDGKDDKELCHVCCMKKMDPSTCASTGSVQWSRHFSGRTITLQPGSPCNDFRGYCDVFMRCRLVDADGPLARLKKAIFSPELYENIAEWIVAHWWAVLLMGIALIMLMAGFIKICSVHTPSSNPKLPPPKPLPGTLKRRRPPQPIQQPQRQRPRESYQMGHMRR
# MPTP block: blocks calcium-induced mitochondrial swelling; 1.4% of 360,000 active; isolated mouse mitochondria, Ca2+ swelling absorbance, 30 min; inhibition, % at 10 µM;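 active = inhibition of 50% or more, scaled per plate between neutral and stimulator controls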
# KLK7 zymogen act: proKLK7 (human) activation, primary screen; P49862; purified proKLK7, EDANS-DABCYL substrate fluorescence; 100% is mature enzyme control, 0% vehicle; activation, % at 7 µM; 0.9% of 370,000 active;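 active = activation above the mean of all tested compounds plus 3 SD, computed per campaign excluding outliers beyond control limits, cut at about 13% in these data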
# Pemphigus Ab inh: inhibitors of pemphigus antibody binding to human desmoglein-3; P32926; binding (percent of control), % at 10 µM; AID 588358; 0.48% of 310,000 active; DSG3-coupled beads, scFv-anti-DSG3-GFP binding, flow cytometry; stronger effect = lower value;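 active = binding more than 3 SD below its plate's average and above zero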;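 note: hits lower antibody fragment binding to DSG3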
# proKLK7 act conf: proKLK7 activation, confirmation. 68% of 3,200 active. activation, % at 7 µM. purified proKLK7, EDANS-DABCYL substrate fluorescence; scaled: vehicle 0, mature enzyme 100. shares compounds with KLK7 zymogen act;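 active = activation, as change over the incubation, above the mean of all tested compounds plus 3 SD, cut at about 13% in these data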
# EDANS interfere: counter-screen for kallikrein-7 activators: EDANS-DABCYL optical interference; activation, % at 7 µM; shares compounds with KLK7 zymogen act; 80% of 3,200 active; EDANS-DABCYL substrate fluorescence interference, no enzyme, 4 h; solvent 0%, active enzyme control 100%;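 active = activation above the all-compound mean plus 3 SD, ignoring values outside control-based bounds, cut at about 4.8% in these data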;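 note: value is the 4 h activation minus the activation read at time zero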
# EDANS interf: EDANS fluorescence interference in dose response, no enzyme | shares compounds with KLK7 zymogen act | EDANS-DABCYL peptide fluorescence interference | EC50, µM | 20% of 250 active;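 active = compounds that raise the fluorescence signal in this interference counterscreen, with EC50 at or below 10 µM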;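 note: intact quenched peptide substrate alone read at 355 nm excitation and 520 nm emission; signal is fluorescence gain from T0 to T4 after four hours at room temperature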
# Hits are given with their value; . = inactive; / = not tested or not shown. Shown are actives, neighbours in structure and some others; about 4.7% of the full set was active somewhere.
SMILES,rCAG RNA binder,ADAM17 inh,ADAM10 inh,MPTP block,KLK7 zymogen act,Pemphigus Ab inh,proKLK7 act conf,EDANS interfere,others
Cc1cc(-c2cc(NC(=O)Cc3c[nH]c4ccccc34)ccc2Nc2cccnc2)ccc1F,.,.,.,/,.,/,/,/,
COc1ccc(-c2cc(C(F)(F)F)n3nc(N)nc3n2)cc1,/,/,/,.,/,.,/,/,
COc1cc(NC2c3ccccc3C(=O)N2Cc2ccccc2Cl)cc(OC)c1 (centres undefined),.,.,.,.,.,.,/,/,
COc1ccccc1N(C)S(=O)(=O)c1ccc(C(=O)Nc2ccc(C(N)=O)cc2)cc1,.,.,.,.,24.4,.,22.4,.,EDANS interf=.
COc1ccc(Cc2c(C3CCCCC3)nc3ccc(Cl)cn23)c(C)c1,.,.,.,.,.,/,/,/,
CCC(CC)C(=O)Nc1ccc(-c2cn3cccnc3n2)cc1,.,.,.,.,61,.,66,64,
COC(=O)[C@]12C[C@H](CC(=O)NCc3ccc(OC)c(OC)c3)C(=O)N(Cc3ccccc3)C1=C[C@H](COCc1ccccc1)O[C@@H]2C,.,.,.,/,.,/,/,/,
COc1ccc(N=c2oc3cc(O)ccc3cc2C(=O)NCC2CCCO2)c(OC)c1 (centres undefined),.,.,.,.,20,.,13,17,
CC(=O)N(C(C)=O)c1ncc2c([nH]c3ccccc32)c1C#N,.,.,.,.,18.8,.,24.6,24.8,
C#CCOCCOCCOCCNc1nc(N2CCN(C(=O)Cn3cc(CCO)nn3)CC2)nc(N2CCN(C(=O)[C@H](CCCCN)n3cc(CC(C)O)nn3)CC2)n1 (some centres undefined),.,.,.,.,.,.,/,/,
COC(=O)[C@]12C[C@H](CC(=O)NCC34CC5CC(CC(C5)C3)C4)C(=O)N(Cc3cccc4ccccc34)C1=C[C@H](COCc1ccccc1)O[C@@H]2C,.,.,.,/,.,/,/,/,
CCCn1c(N)c(N(CCOC)C(=O)COC(=O)c2ccccc2NCCO)c(=O)[nH]c1=O,.,.,.,.,24.3,.,28.7,29.1,
COC(=O)C1=CN(Cc2ccc(OC)cc2)C=C(C(=O)OC)C1c1cc(OC)c(OC)c(OC)c1,/,/,/,.,/,.,/,/,
COc1cc(/C=C(\C(=O)O)c2ccc(S(=O)(=O)N3CCCC3)s2)cc(OC)c1,.,.,.,.,.,.,/,/,
O=C1Nc2ccccc2/C1=C/c1cccnc1,.,.,.,.,.,.,/,/,
O=C(CNc1ccc2ccccc2c1)N/N=C/c1ccc(C(=O)O)cc1,.,.,.,.,.,.,/,/,
CCCN(CC(=O)Nc1ccccc1C)C(=O)c1ccc2ccccc2n1,.,.,.,.,.,.,/,/,
O=C(Nc1ccc(-c2nc3ccccc3o2)cc1)c1ccc2c(c1)OCO2,.,.,.,.,.,.,/,/,
COC(=O)Cn1c(N)[n+](Cc2ccccc2)c2ccccc21,.,.,.,.,.,.,/,/,
COc1ccc(NC(=O)N(C)C[C@@H]2OCc3cnnn3CCCC(=O)N([C@H](C)CO)C[C@H]2C)c(OC)c1,.,.,.,/,.,/,/,/,
CCOC(=O)c1cc(-c2ccco2)nc2c1c(C)nn2CCC#N,.,.,.,.,31.6,.,.,.,
COc1cc(Nc2nnc(C)s2)c(Cl)cc1Cl,.,.,.,.,.,.,/,/,
CC[C@H](NC(=O)[C@H]1O[C@@H](n2cnc3c(=O)[nH]c(N)nc32)[C@H](O)[C@@H]1O)c1ccccc1,.,.,.,/,.,/,/,/,
COCC(=O)Nc1ccc(-c2cn3cccnc3n2)cc1,.,.,.,.,25,.,63,81,
Cc1cc(C)c2c(N)c(C(=O)Nc3ccccc3Cl)sc2n1,.,.,.,.,.,.,/,/,
SMILES,rCAG RNA binder,ADAM17 inh,ADAM10 inh,MPTP block,KLK7 zymogen act,Pemphigus Ab inh,proKLK7 act conf,EDANS interfere,others
CCOc1ccc(NC(=O)c2ccc(NC(=O)c3cn4c5c(c(N6CCN(C)CC6)c(F)cc5c3=O)OCC4C)cc2)cc1 (centres undefined),.,.,.,.,43,.,.,8.4,
O=C1N[C@@H](Cc2ccccc2)COC(=O)[C@H](Cc2ccc(F)cc2)CC/C=C/C[C@@H]1CC(=O)N(CCO)Cc1ccccc1,.,.,.,.,.,.,/,/,
Cc1ccc(S(=O)(=O)NCC2CCCO2)cc1 (centres undefined),.,.,.,.,.,.,/,/,
CCOC(=O)c1c(C)nc2sc3c(=O)n(-c4ccc(C(C)=O)cc4)cnc3c2c1-c1ccc(OC)cc1,.,.,.,.,.,.,/,/,
Nc1nc2nc(-c3ccc(F)cc3)cc(C(F)(F)F)n2n1,.,.,.,.,24,.,17,16,
Cc1sc(-c2ccccn2)nc1OC(=O)c1ccc(F)cc1F,.,.,.,.,14,.,23,23,
CCOc1ccccc1CN1CCN(S(=O)(=O)CC)CC1,.,.,.,.,.,.,/,/,
O=C(N/N=C/c1cc2c(cc1Br)OCO2)c1c[nH]c2ccccc12,.,.,.,.,15,.,.,.,
COc1cc(-n2c(C)cc(O)cc2=O)ccc1Cl,.,.,.,/,.,/,/,/,
COc1cc2c(cc1OC)CN(C(=O)c1ccccc1C(=O)O)CC2,.,.,.,.,16,/,.,5.2,
CCOCCN1CCN(C2c3ccccc3CSc3ccccc32)CC1 (centres undefined),.,.,.,.,.,.,/,/,
Cc1ccc(/C=C2/NC(=O)N(Cc3ccccc3)C2=O)s1,.,.,.,.,17,.,.,.,
COc1ccccc1Oc1coc2c(CN3CCOCC3)c(O)ccc2c1=O,.,.,.,.,193,.,68,80,
Cc1cc2c(nc1C)CCCN2Cc1ccccn1,.,.,.,/,15,/,.,.,
CC(=O)Nc1ccc(C2Nc3ccccc3C(=O)N2C2CCCCC2)cc1 (centres undefined),.,.,.,.,12.8,.,30.2,25.7,EDANS interf=.
CC1=NCC(C)c2c1[nH]c1ccccc21 (centres undefined),.,.,.,.,30.3,/,19.8,17.0,
CCCCn1c(N)c(N(CC(C)C)C(=O)COC(=O)c2ccccc2NCCO)c(=O)[nH]c1=O,.,.,.,.,21.9,.,21.1,26.7,
CCOC(=O)Cn1c(=NC(=O)c2cc(-c3cccs3)nc3ccccc23)sc2cc(S(N)(=O)=O)ccc21,.,.,.,.,171.5,.,.,.,
O=c1cc(C(F)F)oc2c1ccc1ccccc12,.,.,.,.,17,.,18,19,
CCOC(=O)C1CCN(C(=O)c2cc3c(s2)-c2ccccc2OC3)CC1,.,.,.,.,14,.,.,.,

# Screening results deposited in PubChem by several laboratories.
